Source: PubChem BioAssay (several laboratories)
VLA-4 inh = inhibition in a human VLA-4 binding assay; P13612; VLA-4 expressing cells, ligand binding flow cytometry; inhibition, % (about 7 µM as worked out from the volumes in the protocol); hit rate 0.2% among 330,000; AID 2557; in the data active = inhibition above about 50%
MEX-5 binding = C. elegans MEX-5 TCR-2 RNA binding activity. Q9XUB2. MEX-5/FITC-TCR2 RNA binding, fluorescence polarization; stronger effect = lower value. activity score (negative = inhibition of binding), % at 10 µM. hit rate 0.38% among 300,000. AID 1832;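 active = inhibition past about -25% in most replicates, and total fluorescence under double the plate's negative control median, limit read from the data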;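 also: 0% = DMSO and -100% = 5 µM competing unlabeled TCR2 RNA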
Exocytosis inh = lytic granule exocytosis inhibition; TALL-104 LAMP-1 surface exposure, flow cytometry; cells stimulated with thapsigargin and PMA; inhibition, % at 10 µM; hit rate 0.66% among 360,000; AID 651702;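 active = inhibition above about 55%, limit read from the data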
V-ATPase pH = regulators of yeast V-ATPase proton transport. S. cerevisiae, pHLuorin cytosolic pH fluorescence. response, % at 10 µM. hit rate 0.37% among 350,000. AID 504577; in the data active = response mostly above about 7.3%, no sharp cut-off; inactive = mostly below about 5.4%; also: actives read high
HTR2A ag = activates the mouse 5-HT2A serotonin receptor | hit rate 0.66% among 360,000 | activation, % at 7.6 µM | P35363 | CHO-K1 mHTR2A beta-arrestin complementation, luminescence; percent of 30 µM serotonin response | AID 624169;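 active = activation above a run cutoff, the mean activation of all tested compounds plus 3 SD, cut at about 14% in these data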;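 also: 0% = plate median of compound wells and 100% = 30 µM serotonin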
GASC-1 inh = blocks human GASC-1 demethylase activity | Q9H3R0 | GST-JMJD2C(1-420) H3K9me3 demethylation, DELFIA europium | inhibition, % at 2.35 µM | hit rate 0.069% among 330,000 | AID 2099;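 active = more than half of a compound's replicate wells show inhibition beyond 50%, single wells judged on their own value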;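 also: signal counts dimethyl H3K9 product captured on neutravidin plate; 0% = median of DMSO wells and 100% = 0.3 times that DMSO median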
Target sequence (Q9H3R0 1-420 limits assumed): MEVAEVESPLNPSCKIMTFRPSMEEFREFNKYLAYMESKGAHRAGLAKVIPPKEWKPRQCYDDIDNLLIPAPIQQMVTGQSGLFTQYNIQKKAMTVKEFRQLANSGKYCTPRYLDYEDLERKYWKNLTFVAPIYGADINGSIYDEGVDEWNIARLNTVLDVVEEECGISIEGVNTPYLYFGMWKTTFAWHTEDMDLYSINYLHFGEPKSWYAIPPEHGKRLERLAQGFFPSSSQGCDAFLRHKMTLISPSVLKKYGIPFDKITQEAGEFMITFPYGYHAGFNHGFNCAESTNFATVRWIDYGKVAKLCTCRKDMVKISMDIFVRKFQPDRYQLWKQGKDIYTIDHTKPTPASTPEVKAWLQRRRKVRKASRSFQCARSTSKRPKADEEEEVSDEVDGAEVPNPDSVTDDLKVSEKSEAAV
Granule exo CP1 = lytic granule exocytosis inhibition. hit rate 11% among 1,500. TALL-104 cells, LAMP-1 externalization, flow cytometry; stimulated with PMA plus thapsigargin. inhibition, % at 10 µM. shares compounds with Exocytosis inh. AID 651954; in the data active = inhibition above about 60%;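 also: 0% = stimulated vehicle wells and 100% = unstimulated wells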
The depositor's hits bear a star. This is a sample that favours compounds with a hit; in the whole collection about 2.2% have one here.

What do the screens show for `CN1Cc2c(N3CCOCC3)nc3sc(C(=O)c4ccc(Br)cc4)c(N)c3c2CC1(C)C`?
VLA-4 inh: 32; MEX-5 binding: -1; Exocytosis inh: 61*; V-ATPase pH: -2; HTR2A ag: -5; GASC-1 inh: -41; Granule exo CP1: 75*

Results for CC(Oc1ccccc1)C(=O)Nc1ccc(C(N)=O)cc1 (stereo not given) ?
VLA-4 inh: -1; MEX-5 binding: -1; Exocytosis inh: -2; V-ATPase pH: 2; HTR2A ag: -3; GASC-1 inh: -15

Results for CC(C)(C)n1nnnc1C(c1cccnc1)N1CCN(c2cccc(C(F)(F)F)c2)CC1 (stereo not given) ?
VLA-4 inh: 3; MEX-5 binding: 0; Exocytosis inh: -2; V-ATPase pH: 1; HTR2A ag: -6; GASC-1 inh: 4

Results for Cc1ccc(NC(=O)Cn2ncn3c(cc4ccccc43)c2=O)cc1F ?
VLA-4 inh: 26; MEX-5 binding: -1; Exocytosis inh: 106*; V-ATPase pH: 1; HTR2A ag: 1; GASC-1 inh: -1; Granule exo CP1: -15

How did Cc1cc(C(=O)N2CCC2(C)C(=O)NS(=O)(=O)c2cccc(Cl)c2)nn1C (stereo not given) do in these assays?
Exocytosis inh: 21; HTR2A ag: 1

What do the screens show for `Cc1ccc(OCC(=O)Oc2c(C)cccc2C)cc1C`?
VLA-4 inh: 10; MEX-5 binding: 0; Exocytosis inh: 13; V-ATPase pH: 5; HTR2A ag: 2; GASC-1 inh: 0

Results for O=C(O)Cn1c(=O)n(Cc2ccccc2)c2ccccc21 ?
VLA-4 inh: -2; MEX-5 binding: -1; Exocytosis inh: 58*; V-ATPase pH: 3; HTR2A ag: 4; GASC-1 inh: -2; Granule exo CP1: -4

Results for C=CCn1c(SCC(=O)N2CCOCC2)nnc1C(C)NC(=O)c1ccccc1 (stereo not given) ?
VLA-4 inh: -1; MEX-5 binding: -1; Exocytosis inh: -3; V-ATPase pH: 1; HTR2A ag: 3; GASC-1 inh: -9

How did Cc1ccc(S(=O)(=O)N2[C@@H](Cc3ccccc3)CO[C@H]2CC(=O)c2ccccc2)cc1 do in these assays?
Exocytosis inh: 4; HTR2A ag: -1

What do the screens show for `CC1=C(C)CS(=O)N(S(=O)(=O)c2ccc(Cl)cc2)C1` (stereo not given)?
VLA-4 inh: 12; MEX-5 binding: 1; Exocytosis inh: 64*; V-ATPase pH: 4; HTR2A ag: 9; GASC-1 inh: 29; Granule exo CP1: 94*

What do the screens show for `CCOC(=O)c1c(NC(=O)Cc2ccccc2)sc2c1CC(C)(C)NC2(C)C`?
VLA-4 inh: -11; MEX-5 binding: 2; Exocytosis inh: 5; V-ATPase pH: -2; HTR2A ag: -3; GASC-1 inh: -6

Results for CCOC(=O)C1(Cc2ccccc2)CCCN(C2CCCC2)C1 (stereo not given) ?
VLA-4 inh: 3; MEX-5 binding: 0; Exocytosis inh: 59*; V-ATPase pH: 1; HTR2A ag: -4; GASC-1 inh: 2; Granule exo CP1: -4

What do the screens show for `CCCCCCCCNCCS(=O)(=O)NCc1ccccc1`?
Exocytosis inh: 63*; V-ATPase pH: -1; HTR2A ag: 1; Granule exo CP1: 32

How did N#Cc1cn(CCCOc2ccccc2)c2ccccc12 do in these assays?
VLA-4 inh: -10; MEX-5 binding: 0; Exocytosis inh: 67*; V-ATPase pH: 0; HTR2A ag: -4; GASC-1 inh: 9; Granule exo CP1: -3

What do the screens show for `CCc1ccc2cc(F)cc(F)c2n1`?
Exocytosis inh: -3; HTR2A ag: 1

What do the screens show for `O=C(Cc1cccs1)N(Cc1cccs1)C1(C(=O)NC2CCCC2)CCCCC1`?
VLA-4 inh: 18; MEX-5 binding: 2; Exocytosis inh: 77*; V-ATPase pH: 2; HTR2A ag: -6; GASC-1 inh: 5; Granule exo CP1: 3

Results for COc1ccc(Br)cc1CN(C)C(=O)CNC(=O)c1ccc2ccccc2c1 ?
VLA-4 inh: 16; MEX-5 binding: 2; Exocytosis inh: 58*; V-ATPase pH: -3; HTR2A ag: 1; GASC-1 inh: 2; Granule exo CP1: -5

What do the screens show for `COc1ccc(CNS(=O)(=O)CCNC(=O)c2cccc(OC)c2)cc1`?
VLA-4 inh: 22; MEX-5 binding: -2; Exocytosis inh: 2; V-ATPase pH: 4; HTR2A ag: 2; GASC-1 inh: -2

How did CSc1nnc(N2C(=O)C(O)=C(C(=O)c3ccco3)C2c2ccccc2F)s1 (stereo not given) do in these assays?
VLA-4 inh: -2; MEX-5 binding: 2; Exocytosis inh: -2; V-ATPase pH: 0; HTR2A ag: 2; GASC-1 inh: 42

Results for CCOc1ccc(C(=O)CCN2CCCCCC2)cc1 ?
VLA-4 inh: 10; MEX-5 binding: -1; Exocytosis inh: 101*; V-ATPase pH: -3; HTR2A ag: 1; GASC-1 inh: 4; Granule exo CP1: 64*

What do the screens show for `COCCN(C(=O)COC(=O)c1ccc2ccccc2c1)c1c(N)n(Cc2ccccc2)c(=O)[nH]c1=O`?
Exocytosis inh: -1; V-ATPase pH: -4; HTR2A ag: -4

How did CC(C)N(Cc1ccccc1)S(=O)(=O)c1ccc(F)cc1 do in these assays?
VLA-4 inh: 7; MEX-5 binding: 3; Exocytosis inh: 64*; V-ATPase pH: 0; HTR2A ag: -4; GASC-1 inh: -1; Granule exo CP1: -14

Results for COc1ccc(CNC2CCN(Cc3ccccc3)CC2)cc1 ?
VLA-4 inh: 0; MEX-5 binding: 1; Exocytosis inh: 60*; V-ATPase pH: -1; HTR2A ag: -3; GASC-1 inh: 10; Granule exo CP1: -3

How did COc1ccc(C(=O)c2nccc3cc(OC)c(OC)cc23)cc1OC do in these assays?
VLA-4 inh: 23; Exocytosis inh: 0; V-ATPase pH: -3; HTR2A ag: 4; GASC-1 inh: 4

Results for Cc1ccc2c(CNCc3ccccc3)cc(=O)oc2c1 ?
VLA-4 inh: -6; MEX-5 binding: 3; Exocytosis inh: -10; V-ATPase pH: -1; HTR2A ag: -7; GASC-1 inh: 7

How did CCOC(=O)C1CCN(C(=O)c2ccc3c(=O)n4nc(Nc5ccccc5)sc4nc3c2)CC1 do in these assays?
Exocytosis inh: -3; V-ATPase pH: 3; HTR2A ag: 2
